Laboratory results reported in PubChem BioAssay (Tox21).
Results filed as inconclusive are left out. Active and inactive are the calls of the source. Calls follow the shape of the dose curve; as a rule, active = well fitted curve in the direction sought with a large enough effect in the repeat runs; inconclusive = weak or mixed curves; inactive = no such curve, though single readings can be large; an effect the other way counts as inactive or inconclusive.

Columns and labels:
[1] = A CellTox Green Cytotoxicity Assay to monitor cytotoxicity in HEK293 cells - 40 hour (AID 1224871); also: nearly all actives have a fitted effect of over 45% in size
Procedure, shortened: (§1)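 Cells (HEK293, 600/well) and dye reagent are dispensed together. After 5 h at 37 C, 23 nL compound is pinned in. Plates stay at 37 C for 40 h with fluorescence read at 0h, 8h, 16h, 24h, 32h and 40h.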

[2] = qHTS RealTime-Glo MT Cell Viability Assay in HEK293 cells - 16 hour (AID 1224872); also: top concentration of the series differs between compounds; nearly all actives have a fitted effect of over 50% in size
Procedure, shortened: (§2)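 Tox21 10K qHTS, HEK293, 600 cells/well, RealTime-Glo reagent co-dispensed with cells; 5 h preincubation, compound by pintool, 37 C, luminescence at 0–40 h.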

[3] = qHTS RealTime-Glo MT Cell Viability Assay in HepG2 cells - 8 hour (AID 1224873); also: nearly all actives have a fitted effect of over 55% in size
Procedure, shortened: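 Real-time viability: cells seeded at 600 per well together with NanoLuc and cell-permeant prosubstrate, compounds added after 5 h incubation. Luminescence tracked at 0, 8, 16, 24, 32 and 40 h of exposure.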

[4] = qHTS RealTime-Glo MT Cell Viability Assay in HEK293 cells - 40 hour (AID 1224874); details: RealTime-Glo luminescence; max response: active compounds read low; also: nearly all actives have a fitted effect of over 50% in size
Procedure, shortened: (§3)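 Real-time viability in HEK293: signal arises when living cells convert a prosubstrate for NanoLuc in the medium, so luminescence tracks viable cell number. Compound (23 nL, DMSO) added 5 h post-seeding; kinetic reads at 0–40 h, 37 C.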

[5] = A CellTox Green Cytotoxicity Assay to monitor cytotoxicity in HEK293 cells - 24 hour (AID 1224875); also: series mostly up to about 77 µM; nearly all actives have a fitted effect of over 45% in size
Procedure, shortened: as §1

[6] = A CellTox Green Cytotoxicity Assay to monitor cytotoxicity in HepG2 cells - 16 hour (AID 1224876); also: nearly all actives have a fitted effect of over 45% in size
Procedure, shortened: (§4)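 Cells and non-lytic dye reagent are dispensed together (600 HepG2 cells/well) and incubated 5 h before DMSO compound transfer. Kinetic fluorescence is then recorded in the same wells during 40 h at 37 C.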

[7] = qHTS RealTime-Glo MT Cell Viability Assay in HepG2 cells - 32 hour (AID 1224877); also: nearly all actives have a fitted effect of over 55% in size
Procedure, shortened: (§5)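 Cells + NanoLuc/prosubstrate dispensed (600 cells/well) → 5 h at 37 C/5% CO2 → compounds in DMSO transferred → 40 h incubation at 37 C, luminescence read at 0, 8, 16, 24, 32, 40 h.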

[8] = A CellTox Green Cytotoxicity Assay to monitor cytotoxicity in HepG2 cells - 24 hour (AID 1224878); also: nearly all actives have a fitted effect of over 45% in size
Procedure, shortened: as §4

[9] = A CellTox Green Cytotoxicity Assay to monitor cytotoxicity in HepG2 cells - 40 hour (AID 1224879); also: nearly all actives have a fitted effect of over 40% in size
Procedure, shortened: as §4

[10] = qHTS RealTime-Glo MT Cell Viability Assay in HEK293 cells - 0 hour (AID 1224880)
Procedure, shortened: as §3

[11] = A CellTox Green Cytotoxicity Assay to monitor cytotoxicity in HEK293 cells - 32 hour (AID 1224881); also: nearly all actives have a fitted effect of over 40% in size
Procedure, shortened: as §1

[12] = A CellTox Green Cytotoxicity Assay to monitor cytotoxicity in HepG2 cells - 32 hour (AID 1224883); also: nearly all actives have a fitted effect of over 50% in size
Procedure, shortened: as §4

[13] = A CellTox Green Cytotoxicity Assay to monitor cytotoxicity in HEK293 cells - 8 hour (AID 1224884); also: nearly all actives have a fitted effect of over 35% in size
Procedure, shortened: as §1

[14] = qHTS RealTime-Glo MT Cell Viability Assay in HepG2 cells - 16 hour (AID 1224885); also: nearly all actives have a fitted effect of over 50% in size
Procedure, shortened: as §5

[15] = qHTS RealTime-Glo MT Cell Viability Assay in HEK293 cells - 24 hour (AID 1224886)
Procedure, shortened: as §2

[16] = qHTS RealTime-Glo MT Cell Viability Assay in HEK293 cells - 8 hour (AID 1224887)
Procedure, shortened: as §3

[17] = qHTS RealTime-Glo MT Cell Viability Assay in HepG2 cells - 0 hour (AID 1224889); also: nearly all actives have a fitted effect of over 50% in size
Procedure, shortened: as §5

[18] = A CellTox Green Cytotoxicity Assay to monitor cytotoxicity in HepG2 cells - 0 hour (AID 1224882); also: nearly all actives have a fitted effect of over 35% in size
Procedure, shortened: as §4

[19] = A CellTox Green Cytotoxicity Assay to monitor cytotoxicity in HEK293 cells - 16 hour (AID 1224888); also: nearly all actives have a fitted effect of over 35% in size
Procedure, shortened: as §1
% is scaled to controls: 0 for no effect and ±100 for the full control effect.

C=C(C)CS(=O)(=O)O
inactive: Potency [1] | Potency [2] | Potency [3] | max response [4] -0.0402% | Potency [5] | Potency [6] | Potency [7] | Potency [8] | Potency [9] | Potency [10] | Potency [11] | Potency [12] | Potency [13] | Potency [14] | Potency [15] | Potency [16] | Potency [17]

O=[N+]([O-])c1ccc(F)cc1F
inactive: Potency [1] | Potency [2] | Potency [3] | max response [4] 9.7% | Potency [6] | Potency [7] | Potency [8] | Potency [9] | Potency [10] | Potency [11] | Potency [18] | Potency [12] | Potency [13] | Potency [14] | Potency [15] | Potency [16] | Potency [17]

O=C(O)CCCc1ccccc1
inactive: Potency [1] | Potency [2] | Potency [3] | max response [4] 0.564% | Potency [5] | Potency [7] | Potency [9] | Potency [10] | Potency [11] | Potency [12] | Potency [13] | Potency [14] | Potency [15] | Potency [19] | Potency [17]

CCOC(=O)CC(C)=O
inactive: Potency [1] | Potency [2] | Potency [3] | max response [4] 14.1% | Potency [5] | Potency [6] | Potency [7] | Potency [8] | Potency [9] | Potency [10] | Potency [11] | Potency [18] | Potency [12] | Potency [13] | Potency [14] | Potency [15] | Potency [19] | Potency [17]

Brc1c(NC2=NCCN2)ccc2nccnc12
inactive: Potency [1] | Potency [2] | Potency [3] | max response [4] -1.41% | Potency [6] | Potency [7] | Potency [8] | Potency [9] | Potency [10] | Potency [11] | Potency [18] | Potency [12] | Potency [13] | Potency [14] | Potency [15] | Potency [19] | Potency [17]

NS(=O)(=O)c1ccc(C(=O)O)cc1
inactive: Potency [1] | Potency [2] | Potency [3] | max response [4] -0.921% | Potency [5] | Potency [6] | Potency [7] | Potency [8] | Potency [9] | Potency [10] | Potency [11] | Potency [12] | Potency [13] | Potency [14] | Potency [15] | Potency [16] | Potency [19] | Potency [17]

C[N+](C)(C)CC(O)CC(=O)[O-] (centres undefined)
inactive: Potency [1] | Potency [2] | Potency [3] | max response [4] -3.45% | Potency [5] | Potency [6] | Potency [7] | Potency [8] | Potency [9] | Potency [10] | Potency [11] | Potency [18] | Potency [12] | Potency [13] | Potency [14] | Potency [15] | Potency [16] | Potency [17]

C=C[Si](OC(=C)C)(OC(=C)C)OC(=C)C
inactive: Potency [1] | Potency [2] | Potency [3] | max response [4] 13.4% | Potency [5] | Potency [7] | Potency [8] | Potency [9] | Potency [10] | Potency [11] | Potency [18] | Potency [12] | Potency [13] | Potency [14] | Potency [15] | Potency [17]

CC(C)=CCCC(C)CC(=O)O (centres undefined)
inactive: Potency [1] | Potency [2] | Potency [3] | max response [4] 2.41% | Potency [5] | Potency [6] | Potency [7] | Potency [8] | Potency [9] | Potency [10] | Potency [11] | Potency [18] | Potency [12] | Potency [13] | Potency [14] | Potency [15] | Potency [16] | Potency [17]
